In all, about 1,800 compounds went through this assay and fewer than 10 were called active. A selection follows. A number with no mark means an inactive call.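 How the source made its calls: active means inhibition of granule release above a set limit; inactive means the rest.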
assay: LAMP-1 surface externalization blockers in TALL-104 cells – cell-based, flow cytometry, validation set (AID 651664); details: TALL-104 LAMP-1 externalization, at 15.2 µM, active compounds read high, stimulated with thapsigargin and PMA

Question: With `Oc1ccccc1N=Nc1nc(-c2ccccc2)c(-c2ccccc2)[nH]1` as the compound, how does the inhibition read?
Answer: -2.4%

Question: With `Cc1nnc(N(CCC#N)CCC#N)s1` as the compound, how does the inhibition read?
Answer: 0%

Question: Which inhibition does the source give for `CC1(C)Cc2c(sc3ncn4nc(-c5ccco5)nc4c23)CO1` here?
Answer: -1.3%

Question: With `CSc1nc(-c2ccc(Cl)cc2)nn1C(=O)c1ccco1` as the compound, how does the inhibition read?
Answer: 7%

Question: For `CC(=O)c1ccc(N2CCN(CCC#N)CC2)c(F)c1`, which inhibition is on record?
Answer: 8.2%

Question: Which inhibition does the source give for `O=c1[nH]n(-c2ncnc3c2cnn3-c2ccccc2)c(=O)c2ccccc12` here?
Answer: -0.6%

Question: With `O=C(c1ccc(F)cc1)c1ccc(N2CCCC2)cc1` as the compound, how does the inhibition read?
Answer: -4.5%

Question: Which inhibition does the source give for `O=C(Cn1cnc2ccccc2c1=O)c1ccc2ccccc2c1` here?
Answer: 0%

Question: With `O=C(/C=C/c1ccc([N+](=O)[O-])cc1)NCC1CCCO1` (stereo not given) as the compound, how does the inhibition read?
Answer: -0.8%

Question: Which inhibition does the source give for `O=C1CCC(=O)N1c1nc2nc(-c3ccccc3)cc(=O)n2[nH]1` here?
Answer: -1.6%

Question: Which inhibition does the source give for `CCOC(=O)c1ccc(N2C(=O)CC(Sc3nnc(C)s3)C2=O)cc1` (stereo not given) here?
Answer: -0.5%

Question: With `CCOc1ccc(CN(CCO)CCO)cc1[N+](=O)[O-]` as the compound, how does the inhibition read?
Answer: -2.2%

Question: With `Cn1c(Cl)c(C(=O)Nc2ccccc2)c2ccccc21` as the compound, how does the inhibition read?
Answer: -1.3%

Question: Which inhibition does the source give for `COc1cccc(C(C(=O)NCc2ccco2)N(Cc2ccco2)C(=O)Cn2nnc3ccccc32)c1` (stereo not given) here?
Answer: -3.7%

Question: For `COC(=O)C1CCN(c2cc(=O)n(C3CCCCC3)c(=O)[nH]2)CC1`, which inhibition is on record?
Answer: 5.6%

Question: With `O=C(COC(=O)c1ccccc1)NCc1ccco1` as the compound, how does the inhibition read?
Answer: -0.5%

Question: Which inhibition does the source give for `Cc1cc(NC(=O)c2cccc3ccccc23)cc(C)c1OCC(=O)N1CCOCC1` here?
Answer: -2.8%

Question: With `COc1cc(CC(=O)OCC(=O)c2ccc3c(c2)OCCO3)cc(OC)c1OC` as the compound, how does the inhibition read?
Answer: 0.6%

Question: For `CC1=NC(=O)C(N=Nc2ccccc2)N1c1ccccc1` (stereo not given), which inhibition is on record?
Answer: -2.8%

Question: For `OCCSc1ncnc2c1oc1ccccc12`, which inhibition is on record?
Answer: -1.3%

Question: Which inhibition does the source give for `CCc1ccc(Nc2ncccc2C#N)cc1` here?
Answer: 1.1%

Question: For `C=CCn1c(-c2cccs2)nc2nc3ccccc3nc21`, which inhibition is on record?
Answer: -2.3%

Question: For `Cc1ccc(C(=O)NC(=S)Nc2ccc(-c3cc4ccccc4oc3=O)cc2)c(C)c1`, which inhibition is on record?
Answer: -0.7%

Question: For `O=C(COc1ccccc1O)N1CCN(C(=O)c2ccco2)CC1`, which inhibition is on record?
Answer: 0.9%

Question: With `Cc1cccc(/C(N)=N/OC(=O)CCCN2C(=O)c3ccccc3C2=O)c1` as the compound, how does the inhibition read?
Answer: 1.9%

Question: Which inhibition does the source give for `CCc1nn(-c2ccccc2)c2c1-c1cc(OC)c(OC)cc1C1(N2)C(=O)Nc2ccccc21` (stereo not given) here?
Answer: -0.7%

Question: For `O=C(c1ccc(S(=O)(=O)N2CCCCCC2)cc1)N1CCC(CN2C(=O)c3cccc4cccc(c34)C2=O)CC1`, which inhibition is on record?
Answer: 0.6%

Question: Which inhibition does the source give for `Fc1ccccc1/C=N/Nc1nn[nH]n1` here?
Answer: -1.6%

Question: Which inhibition does the source give for `Cn1cnnc1Sc1cc(N2CCN(S(=O)(=O)c3ccc(Cl)c(Cl)c3)CC2)ccc1[N+](=O)[O-]` here?
Answer: 0.3%

Question: Which inhibition does the source give for `COc1cccc(OC)c1C(=O)Nc1cc(C)on1` here?
Answer: -2.4%

Question: With `N#Cc1c(-c2ccccc2)nc(-c2ccccc2)nc1N1CCOCC1` as the compound, how does the inhibition read?
Answer: -0.6%

Question: With `O=C1CCCCC1C(Nc1ccc(Cl)cc1)c1ccccc1` (stereo not given) as the compound, how does the inhibition read?
Answer: 1.3%

Question: For `COc1ccc2c(c1OC)C(=O)N(c1cccc(C)c1)C2=O`, which inhibition is on record?
Answer: 1.1%

Question: With `NC(=O)NC(=O)CSc1nc(-c2ccccc2)c(-c2ccccc2)n1CC1CCCO1` (stereo not given) as the compound, how does the inhibition read?
Answer: 3.8%

Question: Which inhibition does the source give for `COc1ccc(CCNC(=O)c2ccccc2NC(=O)c2ccco2)cc1OC` here?
Answer: -1.7%

Question: For `Cc1nn(C)cc1CNC(=O)CCC(=O)O`, which inhibition is on record?
Answer: 5.3%

Question: With `O=C1c2ccccc2-c2c1nc1c([n+]2[O-])CCCC1` as the compound, how does the inhibition read?
Answer: -5.1%

Question: Which inhibition does the source give for `COCCCNC(=O)C1CCC(=O)N1Cc1ccccc1Cl` (stereo not given) here?
Answer: 0.7%

Question: Which inhibition does the source give for `Cc1nc(NCc2ccco2)c2oc3ccccc3c2n1` here?
Answer: -2.5%

Question: For `CCCCOCCCNC(=O)N[C@H](C(=O)OC)C(C)C`, which inhibition is on record?
Answer: -2.9%

Question: Which inhibition does the source give for `N/C(=N\OC(=O)CCCN1C(=O)c2ccccc2C1=O)c1ccc(Br)cc1` here?
Answer: -3.6%

Question: With `O=C1c2ccccc2NC(c2cnc3ccccc3n2)N1O` (stereo not given) as the compound, how does the inhibition read?
Answer: -0.6%

Question: For `CCOc1ccccc1NC(=O)c1ccc(S(=O)(=O)N2CCOCC2)cc1`, which inhibition is on record?
Answer: -1.3%

Question: Which inhibition does the source give for `COc1ccc(-c2sc(NC(=O)c3ccc(C)cc3)nc2-c2ccc([N+](=O)[O-])cc2)cc1` here?
Answer: 0.2%

Question: For `c1nnnn1C12CC3CC(CC(C3)C1)C2`, which inhibition is on record?
Answer: 3.1%

Question: For `CCOc1ccccc1N1CC(C(=O)Nc2nccs2)CC1=O` (stereo not given), which inhibition is on record?
Answer: -1.1%

Question: Which inhibition does the source give for `Cc1occc1C(=O)NC(C)CCc1ccccc1` (stereo not given) here?
Answer: 6.4%

Question: For `Nc1nc(CSc2nc3ccccc3s2)nc(N2CCCCC2)n1`, which inhibition is on record?
Answer: 3.2%

Question: For `Cc1cccc(CC(Cc2nc3ccccc3[nH]2)c2nc3ccccc3[nH]2)c1` (stereo not given), which inhibition is on record?
Answer: 94.4% (active)

Question: For `COc1ccccc1N(C(=O)c1ccco1)C(C(=O)NC1CCCC1)c1cccnc1` (stereo not given), which inhibition is on record?
Answer: -0.8%

Question: With `COCCCn1c(-c2ccccc2Cl)n[nH]c1=S` as the compound, how does the inhibition read?
Answer: 4.6%

Question: For `O=C1C=C(N2CCN(C(=O)c3ccccc3)CC2)C2(CCCCC2)O1`, which inhibition is on record?
Answer: -4.4%

Question: With `Cc1ccc(NC(=O)c2cc(S(=O)(=O)Nc3ccc(C)cc3)cs2)cc1` as the compound, how does the inhibition read?
Answer: 0.6%

Question: For `COc1ccc(N/N=C(/N=Nc2nc(C)cc(=O)[nH]2)c2ccccc2)cc1`, which inhibition is on record?
Answer: 3.7%

Question: Which inhibition does the source give for `N/C(=N\OS(=O)(=O)c1ccccc1)c1ccncc1` here?
Answer: -2.3%

Question: With `Cc1occc1C(=O)Nc1ccc2ccccc2c1` as the compound, how does the inhibition read?
Answer: 0.2%

Question: For `COc1ccc(NC(=O)c2cccc(S(=O)(=O)N3CCOCC3)c2)cn1`, which inhibition is on record?
Answer: 1.5%

Question: With `CCC(C)NC(=O)Cn1cccc1C(=O)c1ccccc1` (stereo not given) as the compound, how does the inhibition read?
Answer: -0.2%

Question: Which inhibition does the source give for `Cc1ccc(NC(=O)/C(=C\C=C\c2ccccc2)NC(=O)c2ccccc2)cc1` here?
Answer: -0.3%

Question: Which inhibition does the source give for `Cc1ccccc1C1CC(c2ccccc2OC(F)F)Nc2ncnn21` (stereo not given) here?
Answer: -2.3%

Question: Which inhibition does the source give for `O=C(CSc1ccccn1)N1CCN(C(=O)CSc2ccccn2)CC1` here?
Answer: 0.4%

Question: For `OCCN=c1cc(-c2ccccc2)oc2ccc(Cl)cc12`, which inhibition is on record?
Answer: 3.5%

Question: With `O=C1c2ccccc2C(=O)N1SC1CCCCC1` as the compound, how does the inhibition read?
Answer: -1.8%

Question: With `Cc1cc2c(cc1C)NC(c1nc3ccccc3[nH]1)C1=C(CC(C)(C)CC1=O)N2` (stereo not given) as the compound, how does the inhibition read?
Answer: -3.1%

Question: Which inhibition does the source give for `CCC(C)N=CC1=C(O)CC(c2ccccc2)CC1=O` (stereo not given) here?
Answer: -2.1%

Reference: PubChem BioAssay AID651664 (NMMLSC, 2012)
